Results from PubChem BioAssay AID588493 (Sanford-Burnham Center for Chemical Genomics, 2011).
Among all 360,000 compounds or so, about 2,100 (0.58%) were called active. This is one part of a sample in which actives are shown more often than they occur. Unmarked numbers belong to inactive results.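 The calls were made as follows: active = inhibition at 20 µM, scaled to each plate's controls, above about 33% (limit read from the data); inactive = the rest.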

Each compound was assayed against 26S proteasome non-ATPase regulatory subunit 14 (Homo sapiens) (UniProt O00487) (assay: inhibition of 26S proteasome subunit Rpn11 – biochemical, fluorescence polarization, uHTS, primary screen (AID 588493)). Details: human 26S proteasome, Ub4-pepOG fluorescence polarization; at 20 µM; stronger effect = higher value; 20S core pre-blocked with epoxomicin.
Sequence of 26S proteasome non-ATPase regulatory subunit 14 (Homo sapiens) (O00487 whole entry, looked up): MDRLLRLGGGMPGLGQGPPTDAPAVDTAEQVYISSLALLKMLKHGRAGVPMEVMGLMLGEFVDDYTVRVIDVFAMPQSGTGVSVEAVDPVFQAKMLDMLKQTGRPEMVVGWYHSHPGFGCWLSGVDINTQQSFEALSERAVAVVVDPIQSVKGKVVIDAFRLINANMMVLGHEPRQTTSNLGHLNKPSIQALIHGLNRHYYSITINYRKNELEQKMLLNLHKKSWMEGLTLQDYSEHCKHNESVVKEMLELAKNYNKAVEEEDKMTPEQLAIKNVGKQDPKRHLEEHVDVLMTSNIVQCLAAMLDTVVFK

In order of rising inhibition:
1. COc1ccc(NC(=O)CN(C)C(=O)c2cc(C)oc2C)cc1  -18.9%
2. CCOc1ccc(N/C(N)=N/c2nc(C)c(C)c(=O)[nH]2)cc1  -8.8%
3. Cc1ccc(S(=O)(=O)N[C@@H](Cc2ccccc2)C(=O)N2CCC(C(=O)N[C@H](C(=O)O)C(C)O)CC2)cc1 (stereo partly drawn)  -7.8%
4. Cc1cccc(C(=O)N2CCC(c3nc4ccccc4s3)CC2)c1  -7.6%
5. COc1ccc(C(CC(=O)Nc2ccc(C)cc2)NC(=O)C(F)(F)F)cc1 (stereo not drawn)  -7.5%
6. CSc1ccccc1NC(=O)C(C)N1C(=O)c2ccccc2S1(=O)=O (stereo not drawn)  -7.1%
7. CC(=O)N(O)CCCCCNC(=O)CCC(=O)N(O)CCCCCNC(=O)CCC(=O)N(O)CCCCCNC(=O)CCC(=O)O  -7%
8. COc1ccc(S(=O)(=O)N(C)C[C@H]2OCc3cnnn3CCCC(=O)N([C@H](C)CO)C[C@H]2C)cc1  -6.2%
9. CCS(=O)(=O)c1ccc(-c2cccc(NC(=O)c3ccc(Br)o3)c2)nn1  -4.8%
10. Cc1csc2nc(O)c(C(=O)NCCN3CCOCC3)c(=O)n12  -3.8%
11. C#CCNc1nc(C(C)C)nc2c1nnn2Cc1ccccc1F  -3.7%
12. CC1(C(=O)NS(=O)(=O)c2ccccc2)CCN1C(=O)C1CCCCC1 (stereo not drawn)  -2.7%
13. Cc1ccc(C2CCN(C(=S)Nc3cccc(Cl)c3)C2)cc1 (stereo not drawn)  -2.1%
14. Nc1nnc(SCCN2C(=O)c3ccccc3S2(=O)=O)s1  -2.1%
15. COCCCNC(=S)NCCNc1nc2cc(C)c(C)cc2cc1C#N  -1.6%
16. CCOC(=O)c1ccc2c(c1)nc(SCC(=O)NC(C)C)n2CC  -1.6%
17. CCCCC(C(=O)NC(C)(C)C)N(Cc1ccccc1)C(=O)c1snc(C(N)=O)c1N (stereo not drawn)  -1.4%
18. C=CCc1cc(S(=O)(=O)c2ccc(O)c(CC=C)c2)ccc1O  -1.3%
19. O=C(Nc1ccc(-c2cscn2)cc1)C1CCCN(Cc2ccc(CO)o2)C1 (stereo not drawn)  -1.3%
20. COCCCNC(=O)c1ccc(CNS(=O)(=O)c2ccc(NC(C)=O)cc2)cc1  -1.2%
21. Cc1nc2ccc(NC(=O)C3CCCCC3)cc2s1  -1.1%
22. CCOc1ccc(CN2CCN(Cc3ccc4cc(F)ccc4n3)CC2CCO)cc1 (stereo not drawn)  -0.7%
23. O=C(Nc1ccc(-c2nnc(-c3ccccc3)o2)cc1)C1CCCO1 (stereo not drawn)  -0.7%
24. Cc1ccc(NC(=O)Cn2c(C)csc2=O)cc1  -0.6%
25. CN1CCN(c2ccc(NC(=O)c3cc(Cl)c4c(c3)OCCO4)cc2)CC1  -0.3%
26. CNC(=O)NCCN1CCCC1=O  -0.3%
27. CCOC(=O)CSc1nnc(CNC(=O)Cc2ccccc2)n1-c1ccccc1OC  0.1%
28. O=C(Nc1ccc(N2CCN(C(=O)C3CC3)CC2)cc1)c1cccs1  0.2%
29. CSc1nccc(NC(=O)c2ccc(C(C)(C)C)cc2)n1  0.3%
30. Cc1cc(C)cc(NC(=S)NCCCN2CCOCC2)c1  0.3%
31. COC(=O)[C@]1(C)CCC[C@@]2(C)C3CC[C@]4(OC(C)=O)C[C@@]3(CCC21)CC4=NO (stereo partly drawn)  0.3%
32. O=C(OCCOCn1cc(Br)c(=O)[nH]c1=O)c1ccccc1  0.6%
33. CCCOC(=O)c1ccc(N2C(=O)c3ccccc3C2=O)cc1  0.9%
34. O=C(CN1CCc2cc3c(cc2C1)OCCCO3)Nc1ccccc1  1.3%
35. CCC(C)Sc1nc(C)nc2c1c(=O)n(C)c(=O)n2C (stereo not drawn)  2%
36. CONc1nc2nonc2nc1NOC  2.2%
37. O=C(CCN1CCN(C/C=C/c2ccccc2)CC1)Nc1cccc(F)c1  2.3%
38. CCCn1nc(C(=O)NNC(=O)CSCC(=O)Nc2cc(C)on2)c2ccccc2c1=O  2.6%
39. CCOc1ccc(-n2c(SCC(=O)Nc3cc(C(=O)O)ccc3Cl)nc3ccccc3c2=O)cc1  2.7%
40. CCC(=O)N(C)C(c1ccccc1Cl)c1nnnn1-c1c(C)cccc1C (stereo not drawn)  2.8%
41. Cc1ccc(C(=O)NCC(=O)OCc2nnc(-c3ccccc3)o2)cc1  3%
42. Cc1nc2nc(COc3ccccc3)[nH]n2c(=O)c1C  3.7%
43. CCOC(=O)C1(CC2CCCCO2)CCN(Cc2nc(-c3cccs3)oc2C)CC1 (stereo not drawn)  4%
44. O=S(=O)(c1cccc(S(=O)(=O)N2CCC(n3nnc4ccccc43)CC2)c1)N1CCCCC1  4.9%
45. COc1ccc(C2N=C(N)N=C(N)N2c2ccccc2)cc1OC (stereo not drawn)  6%
46. COc1ccc(-c2cn(-c3ccc(C)cc3)c(=O)n2CC(=O)Nc2ccc(OC)c(OC)c2)cc1  6.4%
47. Cc1nnc(N/N=C/c2ccccn2)[nH]c1=O  6.9%
48. CCN1C(=O)[C@@H]2[C@@H](c3ccc(-c4ccccc4)cc3)N3CCCC[C@@]3(C(=O)OC)[C@@H]2C1=O  7%
49. Cc1ccc(NC(=O)CN2CCc3ccccc3C2)cc1C  7.2%
50. Cn1cnnc1SCC(=O)Nc1ccc(N2CCOCC2)cc1  7.5%
51. CN(Cc1ccccc1F)c1cc2c(c3c1ccn3C)C1CCC2O1 (stereo not drawn)  7.9%
52. CC(C)(C)C(=O)Nc1c(Br)c(C2CC2)nn1-c1ccccc1  9.6%
53. CCCCCCSc1ccc([C@@H]2[C@@H]3C(=O)N(CC)C(=O)[C@@H]3[C@]3(C(=O)OC)CCCCN23)cc1OC  15.9%
54. COC(=O)Cc1csc(/N=C/c2c(O)n(-c3cccc(C(F)(F)F)c3)c(=O)c3ccccc23)n1  33.4%

`Cc1ccc(NC(=O)CN2CCc3ccccc3C2)cc1` was tested, and the inhibition was 90.1% (active).
In the case of `CSC1=N/C(=C\C=C\c2cccs2)C(=O)S1`, the inhibition is reported as 41.3% (active).
For `Cc1nc2ccc(C(=O)N3CCSCC3)cc2s1`, the inhibition was 93.1% (active).
For `Cc1ccc2cc(C#N)c(NCCNC(=S)NCCCN3CCOCC3)nc2c1`, the inhibition was 50.7% (active).
With `C=CC(=O)Nc1ccc(Nc2ccnc(Nc3ccc(N4CCN(C)CC4)cc3)n2)cc1` the inhibition was 66.1% (active).
`CC(=O)Nc1ccccc1Sc1ccc2c3c(cccc13)C(=O)N(c1ccc(C)cc1)C2=O` was tested, and the inhibition was 48.3% (active).
For `CCOc1ccc(-n2c(O)c(/C=N/Nc3nnc(C)c(=O)[nH]3)c3ccccc3c2=O)cc1`, the inhibition was 36.2% (active).
In the case of `CCOc1ccc(-n2c(O)c(/C=N/c3ccnn3Cc3ccncc3)c3ccccc3c2=O)cc1`, the inhibition is reported as 76.5% (active).
`COc1ccc2[nH]c3c(C)c4cc[n+](C)cc4c(C)c3c2c1` was tested, and the inhibition was 88.8% (active).
For `CCCCCCSc1ccc([C@@H]2[C@H]3C(=O)N(CC)C(=O)[C@H]3[C@]3(C(=O)OC)CCCCN23)cc1`, the inhibition was 40.3% (active).
In the case of `COc1ccc(NC(=O)Cn2c(-c3ccc(OC)cc3)cn(-c3ccc(C)cc3)c2=O)cc1`, the inhibition is reported as 43.4% (active).
With `O=C(Nc1ccc(-c2nnc(-c3ccccc3)o2)cc1)c1ccc(Br)o1` the inhibition was 56.9% (active).
With `Cc1ccc(-c2nnc(-c3ccc(NC(=O)c4cccs4)cc3)o2)cc1` the inhibition was 149% (active).
With `COc1ccc(CC(=O)Nc2ccc(-c3nnc(-c4ccc(C)cc4)o3)cc2)cc1` the inhibition was 32.7% (active).
